Measurements as given in PubChem BioAssay AID504583 (Broad Institute, 2011).
Results with a measured potency or affinity are listed apart. Records with an inconclusive call do not appear. Unmarked numbers belong to inactive results.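 How the source made its calls: active means lowers substrate conversion with a fitted half-maximal potency at most ten times the top dose, in every run; inconclusive means runs disagree, or flat weak or poorly fitted curves; inactive means every run inactive, flat, weak or opposite direction.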

molecular target: cAMP-dependent protein kinase catalytic subunit alpha (Homo sapiens) (UniProt P17612); assay: PKA catalytic subunit inhibitors, dose response, biochemical, Caliper mobility shift, dry powder samples (AID 504583); conditions: recombinant PKA, Caliper peptide phosphorylation % conversion; series mostly up to 10 µM; % substrate conversion (lower = inhibition): at the top concentration

| SMILES | % substrate conversion (lower = inhibition) [%] |
| --- | --- |
| COc1cc(N2CCN(C)CC2)ccc1Nc1ncc2c(n1)N(C1CCCC1)C(C)CC(=O)N2C (centres undefined) | 28.5 |
| O=C1NCCCc2c1oc1ccc(O)cc21 | 27.7 |
| CC(C)n1cnc2c(Nc3cccc(Cl)c3)nc(NCCO)nc21 | 29.7 |
| CC(Oc1ccc2c(c1)c1ccnc3c4ccccc4c(=O)n2c13)C(=O)NCCN1CCOCC1 (centres undefined) | 35.1 |
| COc1cc(N2CCC(N3CCN(C)CC3)CC2)ccc1Nc1ncc2c(n1)N(C1CCCC1)C(C)CC(=O)N2C (centres undefined) | 26.4 |
| COc1cc(/C=N/n2c(-c3ccccc3)n[nH]c2=S)ccc1O | 31.8 |
| CC(=O)N(C)c1ccc(N=Cc2c(O)ccc3ccccc23)cc1 | 32.2 |
| CCCn1c(NC(=O)c2cccc(S(=O)(=O)N3CCCC3)c2)nc2ccccc21 | 26.1 |
| COc1cc(/C=C2\SC(N)=NC2=O)ccc1O | 30.5 |
| O=C(Nc1ccccc1-c1nc2ccccc2[nH]c1=O)c1cccs1 | 28.3 |
| COc1cc(N2CCN(C)CC2)ccc1Nc1ncc2c(n1)N(C)c1sccc1C(=O)N2C | 28.3 |
| O=C1NC(=NCc2ccccc2)S/C1=C/c1ccc(O)cc1 | 27.7 |
| CCOc1ccccc1C(=O)Nc1cc(Cl)ccc1O | 34.3 |
| COc1cc(/C=C2\SC(=Nc3ccccc3OC)NC2=O)ccc1O | 23.2 |
| COc1cc(N2CCC(O)CC2)ccc1Nc1ncc2c(n1)N1CCc3cccc(c31)C(=O)N2C | 29.5 |
| COc1cc(N2CCN(C)CC2)ccc1Nc1ncc2c(n1)N(C)c1ccccc1C(=O)N2C | 29.4 |
| Cc1ncc(/C=C2\C(=O)Nc3ccccc32)[nH]1 | 26.6 |
| O=C(Nc1ccccc1-c1ccccc1)c1ccc(Br)o1 | 30.1 |
| COc1cc(C(=O)NC2CCN(C)CC2)ccc1Nc1ncc2c(n1)N(C1CCC(O)CC1)CCC(=O)N2C (centres undefined) | 31.3 |
| Oc1ccc(Nc2nc(-c3ccccc3O)nc3ccccc23)cc1 | 26.3 |
| CN1CCN(c2ccc(Nc3ncc4c(n3)N(C)c3ccccc3C(=O)N4C)cc2)CC1 | 27.9 |
| COc1cc(N2CCN(C)CC2)ccc1Nc1ncc2c(n1)N1CCC[C@H]1CC(=O)N2C | 30.5 |
| COc1cc(C(=O)N2CCC(N3CCN(C)CC3)CC2)ccc1Nc1ncc2c(n1)N(C)c1ccccc1C(=O)N2C | 27.9 |
| COc1cc(N2CCC(N3CCN(C)CC3)CC2)ccc1Nc1ncc2c(n1)N1CCC[C@H]1CC(=O)N2C | 29.8 |
